Compound activity from PubChem.
SARS PLP yeast – qHTS of Yeast-based Assay for SARS-CoV PLP. AID 485353, 2010. 0.19% of 330,000 active. S. cerevisiae expressing SARS-CoV PLpro, growth rescue. Potency, µM (highest dose often 32.9 µM), for inactives: top-dose activity, positive = growth rescue, hits mostly activators; calls by dose curve; note: 0% is about no effect; nearly all actives have a fitted effect of over 55% in size
Pf growth 96h – Primary qHTS for delayed death inhibitors of the malarial parasite plastid, 96 hour incubation; P. falciparum luciferase reporter growth, 96 h; Potency, µM (highest dose often 28.7 µM), for inactives: at the highest dose activity change, negative = inhibition, actives largely listed as inhibitors; 6.9% of 320,000 active; AID 504834, 2011; note: % is set by controls: 0 for no effect and ±100 for the full control effect
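Plates of compound plus infected erythrocytes (2% hematocrit, 0.05% parasitemia final) incubate 96 hours, 37 C, 5% CO2. Detection reagent added; reduced luminescence from the parasites' luciferase reporter flags inhibition.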
Pf growth 48h – Primary qHTS for delayed death inhibitors of the malarial parasite plastid, 48 hour incubation. P. falciparum luciferase growth in erythrocytes, 48 h. Potency, µM (highest dose often 28.7 µM), for inactives: at the highest dose activity change, negative = inhibition, actives largely listed as inhibitors. 5.9% of 310,000 active; note: % is set by controls: 0 for no effect and ±100 for the full control effect
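Luciferase-expressing parasites in RBCs, 2% Hct / 0.1% parasitemia final; RPMI 1640 + 0.5% Albumax; 37 C, 5% CO2, one generation; luminescence read-out, lower signal = inhibition.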
AMA1-RON2 inh – qHTS for Inhibitors of AMA1-RON; Towards Development of Antimalarial Drug Lead: Primary Screen. AID 720542, 2013. 0.2% of 360,000 active. Potency, µM (titrated, usually from 58.2 µM), inactives show top-dose activity change, negative = inhibition, actives largely listed as inhibitors. AlphaScreen AMA1-biotinylated RON2 peptide binding;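 note: 0% = vehicle wells and -100% = peptide control; nearly all actives have a fitted effect of over 45% in size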
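AMA1 (3D7) with his tag at 25 nM final met compounds first, then biotinylated RON2 peptide at 25 nM; detection used donor plus acceptor beads, 10 µg/mL apiece, read by AlphaScreen after 30 min at room temperature.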
* hit, by the source's call; ? = inconclusive; nt = no result shown; [ ] = remark or other dose. Compounds with a hit are over-represented: about 9.4% of the library has one in this group of screens. Unless noted, calls come from the whole dose curve; as a rule, active = well fitted curve in the direction sought with a large enough effect; inconclusive = small, poorly fitted or top-dose-only effect, or another doubt; inactive = no such curve, though single readings can be large; an effect the other way counts as inactive or inconclusive. Potency is the fitted concentration of half-maximal effect.

SMILES | SARS PLP yeast | Pf growth 96h | Pf growth 48h | AMA1-RON2 inh
CCOC(=O)C1=C(C)N(c2ccccc2)C(=O)C1CC(=O)O (stereo not drawn) | 2.6% | 11.7µM* | -27.3% | 10.8%
O=C(NC(Cc1ccccc1)C(=O)O)C1CCCCC1 (stereo not drawn) | -9.0% | 10.4µM* | 2.8% | 4.3%
O=C(CN1C(=O)/C(=C\c2ccc(F)cc2)Oc2ccccc21)N1CCN(c2ccccn2)CC1 | -0.1% | 7.38µM* | 10.2% | 8.2%
CC1Cc2ccccc2N1C(=O)CSc1nnnn1-c1ccc2c(c1)OCCO2 (stereo not drawn) | 8.4% | ? | ? | -9.0%
C#CCOCCOCCOCCNc1nc(N2CCN(C(=O)Cn3cc(CCCCN)nn3)CC2)nc(N2CCN(C(=O)Cn3cc(CCCN=C(N)N)nn3)CC2)n1 | -2.2% | 0.828µM* | ? | 3.2%
CC(=O)c1c(N2CCN(Cc3ccccc3)CC2)[nH]c(-c2ccccc2)nc1=S | 21.9% | -100.9% | 4.65µM* | 11.9%
COc1ccc(Nc2c3c(c(C#N)c4nc5ccccc5n24)CCC3)cc1 | ? | 9.28µM* | ? | -3.8%
CCOC(=O)N1CCC(NC(=O)CCC(=O)c2ccccc2)CC1 | 2.9% | 8.28µM* | -9.4% | 0.9%
CCCCSc1nsc(NC(C)=O)n1 | -19.3% | ? | 71.3% | -8.0%
COc1cc(-c2c(C#N)c(N)nc3c2c(C)nn3-c2ccc(C)c(C)c2)cc(OC)c1OC | 0.0% | -22.3%[5.75 µM] | 4.65µM* | 0.0%
O=C(N/N=C/c1cc(Cl)c(O)c(Cl)c1)c1cc2c(ccc3ccccc32)o1 | -17.2% | ? | 11.7µM* | -16.5%
CCOc1ccc2nc(N(CCCN(C)C)C(=O)c3ccc4c(c3)CCCC4)sc2c1 | 0.0% | 5.86µM* | ? | -11.7%
COc1ccccc1/C=N/NC(=O)c1cccc(OC(F)(F)C(F)F)c1 | -10.2% | 5.8% | 1.9% | -0.4%
CC(=O)Nc1ccc(S(=O)(=O)N2CCSC2c2ccc(C)cc2)cc1 (stereo not drawn) | -3.1% | 4.1% | -2.2% | 2.2%
CCCc1ccc(-c2csc(NC(=O)C3=COCCO3)n2)cc1 | 5.3% | 221.5% | 139.4% | 8.7%
CCOC(=O)c1ccc(N2NC(=O)/C(=C/c3ccc(OC(=O)c4ccco4)c(OC)c3)C2=O)cc1 | 8.0% | 41.0% | 29.3% | nt
O=C(CNCc1ccco1)Nc1ccc(N2CCCCCC2)cc1 | 1.2% | -0.3% | 16.8% | ?
CCOCCn1c(=NC(=O)CSCC(=O)Nc2cc(C)on2)sc2cc(OC)ccc21 | 18.4% | 5.22µM* | 5.22µM* | -8.0%
CCC(=O)Oc1ccc2c(c1)O/C(=C\c1ccco1)C2=O | -2.4% | 37.6% | 42.0% | -22.4%
CCOC(=O)Cc1csc(NC(=O)/C=C/c2cccc(Br)c2)n1 | -0.8% | -24.2% | 9.28µM* | -0.9%
Cn1c(N)c(C(=O)COC(=O)c2cccc(S(=O)(=O)N3CCCCC3)c2)c(=O)n(C)c1=O | -15.7% | ? | ? | -5.9%
OCCNc1cc(-n2nc(-c3ccccc3)cc2-c2ccccc2)ncn1 | -1.7% | ? | ? | 0.0%
Cc1ccccc1CSc1nc2ccccc2c(=O)n1C | 4.1% | ? | 9.28µM* | 12.7%
O=C(Oc1cccnc1)c1ccccc1[N+](=O)[O-] | -6.7% | ? | 2.2% | -8.1%
COc1ccc(NC2=C(c3ccc(OC)cc3)C(=O)c3ccccc32)cc1 | 7.2% | ? | 0.657µM* | 1.0%
SMILES | SARS PLP yeast | Pf growth 96h | Pf growth 48h | AMA1-RON2 inh
CCN(c1ccccc1)S(=O)(=O)c1ccc(C(=O)Nc2ccccn2)cc1 | -2.9% | -47.6% | ? | 3.3%
Cn1nc(-c2ccccc2)c(CSc2ccccc2)c1Cl | -25.9% | 9.28µM* | nt | 62.7%
CCC(c1nnnn1C(C)(C)C)N(CCOC)Cc1cc2cccc(C)c2n2nnnc12 (stereo not drawn) | 1.6% | 2.7%[5.75 µM] | 36.3% | nt
O=C1[C@@H]2[C@H](C(=O)N1n1cnnc1)[C@H]1C=C[C@@H]2C1 | -2.0% | 4.3% | 19.9% | 6.2%
CCOc1ccc(-c2cc(C(=O)Nc3ccc4c(c3)OCCO4)c3ccccc3n2)cc1 | 0.3% | 31.3% | 107.8% | -0.6%
COc1ccc(CCNC(=O)CSc2ccc(-c3ccccc3)nn2)cc1OC | -7.4% | -5.1% | -8.5% | 1.8%
